From PubChem BioAssay (NCI)
The panel holds about 83,000 compounds, 20% with a hit somewhere; the sample as a whole holds those more often.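 Note: values are percent growth. 100 is the growth of untreated cells, values between 100 and 0 indicate rising inhibition; between -100 and 0 indicates cell death.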 Values without a mark were called inactive. Activity calls are given as the source filed them. How the source made its calls: active means growth percent below 10; inactive means the rest.

What follows are compounds tested on DU-145 prostate (assay: NCI-60 one-dose screen, 48 h (100 = growth as untreated, 0 = no growth, -100 = all killed)). Details: 10 µM unless noted.

SMILES	growth
COC(=O)c1ccc2c(c1)C(=O)c1c-2n(CCCN)c(=O)c2cc([N+](=O)[O-])ccc12	-100% (active)
O=C(Nn1c2c(sc1=Nc1ccccc1)C(=O)c1ccccc1C2=O)c1cc2ccc1CCc1ccc(cc1)CC2	71.7%
O=C(CN1C(=O)CCC1=O)Nc1ncc(Cc2ccc(F)cc2)s1	106%
Nc1ncnc2c1N=C(c1ccc(Cl)cc1)CC(c1ccc3c(c1)OCO3)N2 (stereo not given)	109%
N#C/C(=C/c1ccc([N+](=O)[O-])cc1)n1nnc2cc(F)c(F)cc21	54.2%
COc1ccc(C(=O)Nc2ncc(Cc3ccc(F)cc3)s2)cc1	16.2%
CCN1CCN(Cc2cn(CC(=O)Nc3ccc4c(ccn4Cc4ccccc4)c3)nn2)CC1	105%
CCOC(=O)C1=C(NC)OCC1=O	110%
CC(=O)c1cc(O)c2ccccc2c1O	126%
CC1(C)CC[C@]2(c3nnc(-c4ccncc4)o3)CC[C@H]3C(=CC[C@H]4[C@@]3(C)CC[C@H]3C(C)(C)C(=O)CC[C@]43C)[C@@H]2C1	86.3%
CC(C)(C)n1cc(-c2ccnc(NCCCNS(=O)(=O)c3ccc(F)cc3)c2)c(-c2cccc(F)c2)n1	77.7%
COc1cc(CNS(=O)(=O)c2ccc(C)cc2)ccc1OCc1cn(-c2ccc(Br)cc2)nn1	104%
Cc1ccc(-c2csc(NC(=O)CN3CCN(c4cc5c(cc4F)c(=O)c(C(=O)O)cn5C4CC4)CC3)n2)cc1	13.1%
CCCCCCCCCCCCCCCCCCOc1ccccc1CC(=O)OCC[N+]1(C)CCCC1	45.4%
COc1ccc(-c2nc(/C=C3\SC(=NCc4ccccc4)NC3=O)c3ccccn23)cc1	-88.6% (active)
COc1ccc2c3c([nH]c2c1)C(=O)c1nc(C)ccc1C3=O	-73.2% (active)
CN(CCOc1ccc(C#N)cc1)CCOc1ccc(C#N)cc1	94.3%
CCN1C(=O)N(CC)C2C1NN=c1s/c(=C\c3cccc([N+](=O)[O-])c3)c(=O)n12 (stereo not given)	8.55% (active)

SMILES	growth
O=C(CCCCCCN1CC(=O)N2[C@H](c3cc(Br)cs3)c3[nH]c4ccccc4c3C[C@H]2C1=O)NO	29.1%
Cc1ccc(/C=C2\CN(C(=O)OC(C)(C)C)C/C(=C\c3ccc(C)cc3)C2=O)cc1	38.7%
CN(C)CCNC(=O)c1cccc(-c2cnc3ccc(-c4ccc5c(c4)OCO5)nn23)c1	66.5%
Cn1c(=O)c2c(nc(NC3=NS(=O)(=O)c4ccccc43)n2CC(=O)N2CCc3ccccc32)n(C)c1=O	106%
Cc1ccc(NC(=S)NNC(=S)NNc2ccccc2)cc1C	77.9%
C=CCn1c(SCC(=O)Nc2ccc(C(=O)/C=C/c3cc4cc(OC)ccc4nc3Cl)cc2)nnc1-c1ccc(Br)cc1	86.1%
CCCC(=O)NC(c1ccc2c(c1)OCO2)c1ccc2cccnc2c1O (stereo not given)	36.5%
c1ccc(C2=NN[C@H](c3cn(-c4ccccc4)nc3-c3ccccc3)C2)cc1	56.1%
C[C@@H]1CCC[C@H]1CC(N)C(=O)O (stereo not given in full)	106%
O=C1c2cccnc2C(=O)c2c1c(C(=O)NCCCN1CCCCC1)c1ccccn21	-94.4% (active)
CCCCCCCCn1ccc2cc(NC(=O)Cn3cc(CN4CCCCC4)nn3)ccc21	52.2%
COC(C(=O)[C@@H](O)[C@@H](C)O)[C@@H]1Cc2cc3cc(O[C@H]4C[C@@H](O[C@H]5C[C@@H](O)[C@H](O)C(C)O5)[C@H](O)C(C)O4)c(C)c(O)c3c(O)c2C(=O)[C@H]1O[C@H]1C[C@@H](O[C@H]2C[C@@H](O[C@H]3C[C@@H](O)[C@H](OC)C(C)O3)[C@@H](O)C(C)O2)[C@H](O)C(C)O1 (stereo not given in full)	12%
CCCCN1C(=O)/C(=c2\sc3n(c2=O)C2C(NN=3)N(CC)C(=O)N2CC)c2ccccc21 (stereo not given)	8.48% (active)
COc1ccc2c(O)c(/C=C3\N=Nc4ncccc43)oc2c1C[C@H]1CCNC[C@H]1F	7.19% (active)
COc1ccc2c(O)c(/C=C3\N=Nc4ccccc43)oc2c1C[C@@H]1CCNC[C@H]1F	78.6%
COc1ccc(N2CCC(=O)NC2=S)cc1	115%
CC(=O)OCc1nc(C#N)c(N(C)C)o1	110%
